This is an account of results in the supplement of paper PMC12339681.

Where a name gives a salt, the structure may show the parent alone.

The experiment deals with PBMC-derived induced microglia-like cells (piMGLC). Description: synaptosome phagocytic index relative to DMSO control (fraction of DMSO); higher = more phagocytosis. To be noted: concentration: 10 uM (2 uM for compounds listed in Table S2); pretreatment time: 24 h; assay time: 3 h.
For the compound `N[C@H]1CONC1=O` [L-Cycloserine], the synaptosome phagocytic index stood at 0.883.

`CCN1CCCC1CNC(=O)c1cc(S(N)(=O)=O)ccc1OC` (stereo unspecified) [Sulpiride]: the synaptosome phagocytic index turned out to be 0.571.

Turning to `CC1(C)S[C@@H]2[C@H](NC(=O)[C@H](NC(=O)N3CCN(S(C)(=O)=O)C3=O)c3ccccc3)C(=O)N2[C@H]1C(=O)O` [Mezlocillin_(sodium)], the synaptosome phagocytic index turned out to be 0.977.

Regarding `CN1CCC(=C2c3ccccc3C=Cc3ccccc32)CC1` [Cyproheptadine_(hydrochloride)], the synaptosome phagocytic index was determined as 0.741.

As to `CN(C)CCc1c[nH]c2ccc(CS(=O)(=O)N3CCCC3)cc12` [Almotriptan_(malate)], the synaptosome phagocytic index turned out to be 0.882.

`CN1[C@@H]2CC[C@H]1C[C@@H](OC(c1ccccc1)c1ccccc1)C2` [Benztropine_(mesylate)]: the synaptosome phagocytic index worked out at 0.833.

`CC[C@@]12C=C(C(=O)O)n3c4c(c5ccccc53)CCN(CCC1)[C@H]42` [Apovincaminic_acid_(hydrochloride_salt)]: the synaptosome phagocytic index turned out to be 0.745.

As for `OC(CCN1CCCCC1)(c1ccccc1)C1CCCCC1` (stereo unspecified) [Trihexyphenidyl_(hydrochloride)], the synaptosome phagocytic index is 1.24.

For the compound `C[C@@]1(c2cc(NC(=O)c3ccc(C#N)cn3)ccc2F)C=CSC(N)=N1` [Atabecestat], the synaptosome phagocytic index came to 0.547.

For `CN(C)CCC=C1c2ccccc2C=Cc2ccccc21` [Cyclobenzaprine_(hydrochloride)], the synaptosome phagocytic index amounted to 0.59.

Regarding `CN1CC[C@H](c2c(O)cc(O)c3c(=O)cc(-c4ccccc4Cl)oc23)[C@H](O)C1` [Flavopiridol], the synaptosome phagocytic index is 0.936.

Consider `CN(C)C(=O)c1cc2cnc(Nc3ccc(N4CCNCC4)cn3)nc2n1C1CCCC1` [Ribociclib_succinate], for which the synaptosome phagocytic index was determined as 0.592.

With `CCc1cc(Nc2nc(-c3ccc(-n4cnc(C)c4)c(F)c3)cs2)c(C)cc1C`, the synaptosome phagocytic index was 0.666.

For `NC[C@H]1CC[C@H](C(=O)O)CC1` [Tranexamic_acid], the synaptosome phagocytic index was 0.927.

Take `COCCOC(=O)C1=C(C)NC(C)=C(C(=O)OC(C)C)C1c1cccc([N+](=O)[O-])c1` (stereo unspecified) [Nimodipine]: the synaptosome phagocytic index stood at 0.85.

In the case of `CN(C)C(=N)NC(=N)N` [Metformin], the synaptosome phagocytic index was 1.28.

For the compound `CCOCc1cc(OC)c(-c2ccc(C[C@H](NC(=O)c3c(F)cccc3F)C(=O)O)cc2)c(OC)c1` [Firategrast], the synaptosome phagocytic index came to 0.931.

For `C[C@@H](Nc1nc(N[C@H](C)C(F)(F)F)nc(-c2cccc(Cl)n2)n1)C(F)(F)F` [Vorasidenib], the synaptosome phagocytic index was found to be 0.481.

`CNS(=O)(=O)Cc1ccc2[nH]cc(CCN(C)C)c2c1` [Sumatriptan_(succinate)]: the synaptosome phagocytic index amounted to 0.992.

Take `OC(Cn1cncn1)(Cn1cncn1)c1ccc(F)cc1F` [Fluconazole]: the synaptosome phagocytic index turned out to be 0.902.

With `C.CN(C)C(=O)c1cc2cnc(Nc3ccc(N4CCNCC4)cn3)nc2n1C1CCCC1` [Ribociclib_succinate_hydrate], the synaptosome phagocytic index stood at 0.195.

On to `CCOc1nc2cccc(C(=O)O)c2n1Cc1ccc(-c2ccccc2-c2nnn[nH]2)cc1` [Candesartan], for which the synaptosome phagocytic index came out at 1.1.

`CC(C)(S)[C@@H](N)C(=O)O` [Penicillamine]: the synaptosome phagocytic index was determined as 0.328.

As to `COc1cc(C(=O)NCc2ccc(OCCN(C)C)cc2)cc(OC)c1OC` [Trimethobenzamide_hydrochloride], the synaptosome phagocytic index worked out at 1.24.

Consider `Nc1ncnc2c1ncn2[C@@H]1O[C@H](CO)[C@@H](O)[C@H]1O` [Adenosine], for which the synaptosome phagocytic index was 0.51.

For `CC1OC2(CS1)CN1CCC2CC1` (stereo unspecified) [Cevimeline_(hydrochloride_hemihydrate)], the synaptosome phagocytic index amounted to 0.63.

Take `CC(C)NCC(O)COc1ccc(CC(N)=O)cc1` (stereo unspecified) [Atenolol]: the synaptosome phagocytic index is 0.717.

In the case of `CN1C(=O)OC(C)(C)C1=O` [Trimethadione], the synaptosome phagocytic index worked out at 0.751.

With `COc1cc2ncnc(Nc3ccc(F)c(Cl)c3)c2cc1NC(=O)/C=C/CN1CCCCC1` [Dacomitinib], the synaptosome phagocytic index came out at 1.26.

Turning to `CCCN[C@H]1CCc2nc(N)sc2C1` [Pramipexole_(dihydrochloride_hydrate)], the synaptosome phagocytic index is 0.763.

Turning to `Cc1ccc(C(=O)c2cc(O)c(O)c([N+](=O)[O-])c2)cc1` [Tolcapone], the synaptosome phagocytic index amounted to 0.526.

Regarding `CN(C)C(=O)c1cc2cnc(Nc3ccc(N4CCNCC4)cn3)nc2n1C1CCCC1` [Ribociclib_hydrochloride], the synaptosome phagocytic index amounted to 0.332.

In the case of `CN1C(C(=O)Nc2ccccn2)=C(O)c2ccccc2S1(=O)=O` [Piroxicam], the synaptosome phagocytic index was found to be 0.661.

Turning to `NCC(=O)CCC(=O)O` [5-Aminolevulinic_acid_(hydrochloride)], the synaptosome phagocytic index stood at 0.444.

On to `N[C@H](C(=O)O)[C@@H]1CC(Cl)=NO1` [Acivicin], for which the synaptosome phagocytic index was found to be 0.68.

In the case of `Cn1cc(-c2c[nH]c3ncnc(N4CCOCC4)c23)cc1C#N`, the synaptosome phagocytic index is 1.32.
